# High-throughput results: PubChem, Broad Institute
# LGR2 antag – blocks bursicon-induced cAMP signaling via Drosophila LGR2. HEK293 LGR2, CRE-luciferase, bursicon-stimulated, 4 h. inhibition, % at 9.99 µM. 0.35% of 380,000 active;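 active = drop in luminescence signal, shown as inhibition above about 50% in the replicate tests, limit read from the data, passing the limit was not always enough; inconclusive = probably only some replicates passing the limit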;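 also: agonist challenge used bursicon conditioned medium at about half maximal strength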
# PAX8 reporter – inhibitors of PAX8 transcriptional activity in RMG-I cells | AID 652154 | 1.2% of 360,000 active | RMG-I TPO-luciferase reporter, SteadyGlo, 24 h | inhibition, % at 12.6 µM;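 active = mean replicate inhibition at least 60% with every replicate also reaching 60%; inconclusive = only one of the two criteria is met; inactive = mean below 60% and not all replicates reaching 60%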;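 also: luciferase light reporting Pax8 driven TPO promoter activity; plate controls were median of neutral control wells for no effect and mitoxantrone controls for full effect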
# PGC1a acetyl inh – lowers PGC1a acetylation signal in U2OS cells | AlphaScreen anti-acetyl-lysine; with virally co-expressed GCN5 acetyltransferase | inhibition, % at 15.6 µM | 0.17% of 350,000 active;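 active = every replicate shows inhibition of at least 40%; inconclusive = mean inhibition at least 40% but some replicate below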;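 also: 0% = neutral control wells and 100% = positive control wells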
# EWS-Fli inh – inhibitors of EWS/Fli oncoprotein transcriptional activity; A673 NR0B1-luciferase reporter, viability-normalised; inhibition, % at 12.6 µM; 0.67% of 350,000 active;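 active = mean inhibition of at least 50% after viability correction, with every replicate also passing that limit; inconclusive = mean reaches 50% but only one of two replicates passes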;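 also: firefly luciferase signal divided by Alamar Blue viability fluorescence both relative to DMSO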
# SIRT5 block – inhibitors of human sirtuin-5 desuccinylase | Q9NXA8 | Purified SirT5, succinyl-peptide AMC, trypsin-coupled fluorescence | inhibition, % at 15 µM | 1.1% of 330,000 active; in the data active = inhibition above about 15%; inconclusive = no clear call, values can overlap the other calls
# Target sequence (Q9NXA8 whole entry, looked up): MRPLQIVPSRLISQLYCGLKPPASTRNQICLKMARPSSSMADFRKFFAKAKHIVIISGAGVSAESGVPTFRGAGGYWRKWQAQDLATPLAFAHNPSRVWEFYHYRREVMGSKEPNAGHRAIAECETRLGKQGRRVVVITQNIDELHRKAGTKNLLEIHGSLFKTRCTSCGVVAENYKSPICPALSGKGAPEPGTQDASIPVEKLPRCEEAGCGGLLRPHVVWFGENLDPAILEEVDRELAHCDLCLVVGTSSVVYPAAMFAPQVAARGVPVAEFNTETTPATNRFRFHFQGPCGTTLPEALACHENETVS
# Ecoli rRNA inh – selective bacterial rRNA inhibition in E. coli; E. coli WT GFP vs humanized-ribosome RFP mutants, fluorescence, 24 h; hits give low values; DMSO median 0, no signal -100; 1.6% of 350,000 active; GFP signal change (wild-type ribosome), % (test concentration not listed); AID 720706;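 active = significant combined selectivity score with lowered wild-type GFP, culture density cut under 30%, mutant RFP and density less affected; inactive = any of these conditions unmet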
# DNA binder FP – binds DNA displacing acridine orange | shares compounds with EWS-Fli inh | salmon sperm DNA acridine orange fluorescence polarization | AC35, µM (series often up to 68 µM), inactives show at the highest dose activity change, negative = DNA binding | 2% of 640 active | AID 720586;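 active = fitted curve reaches a 35% signal fall AC35 below twice the sample's top valid tested dose, actives reach about 48 µM in these data; inactive = the rest, including activity in the rising direction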;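 also: lower polarization ratio signals compound binding to DNA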
# C2C12 COX5a inh – reduces COX5a expression driven by PGC-1a in C2C12 myotubes; shares compounds with PGC1a acetyl inh; C2C12 myotubes PGC-1a adenovirus, COX5a qPCR; maximal activity, %; 45 tested, under 10 active;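 active = fitted dose curve reaching 40% activity at or below the highest valid dose tested; inconclusive = flat fit between 30% and 70%, or an unusable fit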
# AID743468 – change in PGC-1a target gene PDK4 expression, dose response, C2C12 myotubes, RT-qPCR, cherry-pick; shares compounds with PGC1a acetyl inh; PGC-1a adenovirus, PDK4 mRNA qPCR; PDK4 expression increase, % at 19.5 µM; 45 tested, under 10 active;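 active = fitted curve reaching a 40% PDK4 expression rise at or below the top valid tested dose; inconclusive = no clear call, values can overlap the other calls; inactive = the rest, including shifts the wrong way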
# AID977621 – wild-type E. coli growth inhibition versus H69 humanized strain – H69 mutant RFP, wild-type GFP, cherry-pick, dose response; 1,900 tested, under 10 active; activity change, negative = inhibition at 50 µM; AID 977621; fluorescence, 24 h; shares compounds with Ecoli rRNA inh;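 active = Wild-type ribosome reporter drop at least double the humanized mutant ribosome reporter drop, growth loss under a set limit; inconclusive = no clear call, values can overlap the other calls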;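 also: wild-type GFP and H69 mutant RFP strains grown together 50/50 in each well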
# AID977628 – E. coli growth inhibition, wild-type GFP versus h24 humanized RFP strain, dose response, h24 mutant RFP vs wild-type GFP, cherry-pick; shares compounds with Ecoli rRNA inh; E. coli WT GFP strain growth, fluorescence, 24 h; activity change, negative = inhibition at 50 µM; 1,900 tested, under 10 active;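 active = compound lowering the normal-ribosome reporter at least twice as much as the humanized-ribosome reporter, growth loss under a set limit; inconclusive = no clear call, values can overlap the other calls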;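 also: wild-type GFP and h24 humanized RFP strains co-cultured 1 to 1 per well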
# * = called active by the depositor; ? = inconclusive; . = no result given. This is a sample that favours compounds with a hit; in the whole collection about 3.4% have one here.
SMILES,LGR2 antag,PAX8 reporter,PGC1a acetyl inh,EWS-Fli inh,SIRT5 block,Ecoli rRNA inh,others
O=C1NC(=O)N(c2ccccc2)C(=O)/C1=C\C=C\c1ccccc1,-3.3,-6.2,-3.0,57.7*,3.4,8.0,DNA binder FP=-17.5%
Cc1ccc(OC(=O)N(C)C[C@@H]2OCc3ccccc3-c3c(n(C)c4ccccc34)C(=O)N([C@H](C)CO)C[C@@H]2C)cc1,-4.0,-18.9,4.1,.,3.2,1.6,
COc1ccc(C2CN(C)CC2C(=O)c2ccc(C)cc2)cc1Cl (stereo not given),10.4,-5.0,.,-3.6,0.5,-27.8*,AID977621=?;AID977628=?
Cc1cc(C)cc(N2C(=O)NC(=O)/C(=C\C=C\c3ccco3)C2=O)c1,-4.5,65.6*,20.8,61.1*,-5.1,8.9,DNA binder FP=0.3%
O=C(Cc1ccccn1)N1CCCCN2[C@H](CO)[C@@H](c3ccc(Br)cc3)[C@@H]2C1,1.8,-25.5,12.3,-8.2,1.5,1.4,
O=C1CNC[C@H]2[C@@H](c3ccc(Br)cc3)[C@H](CO)N12,6.1,-24.5,3.3,7.8,1.4,4.2,
O=C(Cc1cccnc1)N1CCCCN2[C@H](C1)[C@H](c1ccc(C#CC3(O)CCCC3)cc1)[C@@H]2CO,-10.9,-30.6,5.1,-3.2,-3.2,5.0,
O=c1[nH]c2ccccc2n1C1CCN(C(c2cc3ccccc3o2)c2nnnn2Cc2ccccc2)CC1 (stereo not given),71.8*,108.1*,48.8*,16.3,2.6,10.4,C2C12 COX5a inh=54.7;AID743468=-6.6
C[C@]12CCC(=O)C[C@H]1CC[C@@H]1[C@@H]2CC[C@]2(C)C(=O)CC[C@@H]12,4.3,.,-15.3,-4.1,-1.5,-27.0*,AID977628=?
CN1C2CCC1/C(=C/c1ccccn1)C(=O)/C2=C\c1ccccn1,101.6*,106.6*,77.7*,80.0*,-4.3,-21.3,DNA binder FP=-2.8%
O=C(c1cccc(Cl)c1)C1CCCN(Cc2cccc3cnccc23)C1 (stereo not given),47.8,10.1,4.6,12.6,-5.3,-52.0,
CCOc1ccc(-n2c(-c3ccoc3)nc3ccccc3c2=O)cc1,5.2,.,1.8,.,.,.,
Cc1nc2ccc(Br)cc2c(=O)n1-c1ccc([N+](=O)[O-])c(C(F)(F)F)c1,?,32.8,3.4,14.2,.,-19.3*,AID977621=-10.3;AID977628=-7.66
O=C(c1ccc(Cl)cc1)C1CCCN(Cc2cccc3cnccc23)C1 (stereo not given),13.1,13.9,3.4,18.7,-4.8,-24.8*,AID977628=?
COC(=O)[C@@H]1[C@@H](CO)[C@@H]2Cn3c(cccc3=O)[C@H]1N2C(=O)C1CC1,-14.0,.,.,3.7,-4.3,3.0,
O=C(Cn1cc(C(=O)c2ccccc2F)c2ccccc21)NCc1ccco1,.,.,-1.6,.,.,.,
O=C1NC2C(=CC(O)C(O)C2O)c2cc3c(cc21)OCO3 (stereo not given),104.7*,122.6*,85.4*,56.0*,.,4.3,DNA binder FP=-9.0%
CSc1ncc(CN2CCCC(C(=O)c3cccc(Cl)c3)C2)cn1 (stereo not given),-0.6,5.9,.,12.2,1.5,-20.9*,AID977621=-2.33;AID977628=-7.57
O=C(C1CC1)N1C[C@@H]2N[C@H](C1)C2c1ccc(-c2cncnc2)cc1 (stereo not given in full),4.7,7.7,9.4,1.9,.,9.2,
CN(C)CC#Cc1ccc([C@@H]2[C@@H](CO)N3CCCCN(C(=O)Cc4ccccn4)C[C@H]23)cc1,-3.3,-5.8,5.1,-4.9,-2.7,6.2,
CC[C@@H]1C[C@H]2CC[C@H](O2)[C@H](C)C(=O)O[C@@H](C)C[C@@H]2CC[C@@H](O2)[C@@H](C)C(=O)O[C@H](C)C[C@H]2CC[C@H](O2)[C@H](C)C(=O)O[C@@H](C)C[C@@H]2CC[C@@H](O2)[C@@H](C)C(=O)O1,19.7,.,.,53.8*,4.4,-2.9,DNA binder FP=5.1%
O=[N+]([O-])c1cc(Cl)c(O)c(-[n+]2c(-c3ccccc3)cc(-c3ccccc3)cc2-c2ccccc2)c1,12.6,33.4,.,8.4,-1.1,-23.8,
Cc1ccc(-c2cc(-c3ccc(C)cc3)[n+](-c3ccc(C(=O)[O-])cc3)c(-c3ccc(C)cc3)c2)cc1,0.6,-2.8,-8.0,-4.7,.,-21.4*,AID977628=?
COc1cc2c(c(OC)c1OC)-c1ccc(O)c(=O)cc1[C@@H](NC(C)=O)CC2,-15.8,9.6,.,46.4,1.6,-34.0,
CC(=O)N1C[C@@H]2N[C@H](C1)C2c1ccc(Br)cc1 (stereo not given in full),.,.,.,.,.,1.0,
SMILES,LGR2 antag,PAX8 reporter,PGC1a acetyl inh,EWS-Fli inh,SIRT5 block,Ecoli rRNA inh,others
O=C1NC(=O)N(Cc2ccc(F)cc2)C(=O)/C1=C\C=C\c1ccco1,7.1,24.4,-6.2,54.8*,-1.2,29.3,DNA binder FP=-7.8%
Cc1cc2c(C(C)C)c(O)c(O)c(C=O)c2c(O)c1-c1c(C)cc2c(C(C)C)c(O)c(O)c(C=O)c2c1O,37.8,103.8*,0.3,57.8*,24.8*,-7.7*,DNA binder FP=7.4%
O=C(Cc1cccnc1)N1CCCCN2[C@H](CO)[C@H](c3ccc(C#CC4CC4)cc3)[C@H]2C1,.,16.7,10.6,-0.4,1.0,.,
Cc1c(-c2cccc(Cl)c2)nc2ccccc2c1C(=O)N1CCC2(CC1)OCCO2,-3.9,4.3,.,.,1.0,-23.1*,AID977628=?
O=C(Cc1ccccc1)N1CCCCN2[C@H](CO)[C@H](c3ccc(C#Cc4ccccc4)cc3)[C@@H]2C1,10.3,-15.4,-22.4,.,-2.7,2.9,
CC=Cc1ccc2n(c1=O)C[C@H]1[C@H](CO)[C@@H](C(=O)OC)[C@@H]2N1S(=O)(=O)c1cccc(C)c1 (mixture of isomers),12.1,.,.,-7.7,-5.0,0.2,
O=C(c1cc(-c2ccccc2)nc2ccccc12)N1CCC2(CC1)OCCO2,-12.8,.,-9.7,1.3,8.8,-7.8,
